Assay results reported in PubChem BioAssay (NCI).
Compounds without any hit were thinned out: in the full panel of roughly 83,000, 20% have a hit.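 48-hour exposure, single concentration, 96-well plates; percent growth endpoint where 0 means no net growth. Active: below 10.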 Activity calls are given as the source filed them.

How the values were obtained:
Assay in all cases: NCI-60 one-dose screen, 48 h (100 = growth as untreated, 0 = no growth, -100 = all killed)
Conditions in all cases: 10 µM unless noted
HCT-15 colon = test system: HCT-15 colon
HT29 colon = test system: HT29 colon
SNB-75 CNS = test system: SNB-75 CNS
SNB-19 CNS = test system: SNB-19 CNS
U251 CNS = test system: U251 CNS
PC-3 prostate = test system: PC-3 prostate
SK-MEL-5 melanoma = test system: SK-MEL-5 melanoma
UACC-62 melanoma = test system: UACC-62 melanoma
LOX IMVI melanoma = test system: LOX IMVI melanoma
SK-MEL-28 melanoma = test system: SK-MEL-28 melanoma
SK-MEL-2 melanoma = test system: SK-MEL-2 melanoma
EKVX NSCLC = test system: EKVX NSCLC
SN12C renal = test system: SN12C renal
UO-31 renal = test system: UO-31 renal
ACHN renal = test system: ACHN renal
A498 renal = test system: A498 renal
CCRF-CEM leukemia = test system: CCRF-CEM leukemia
MOLT-4 leukemia = test system: MOLT-4 leukemia
TK-10 renal = test system: TK-10 renal
CAKI-1 renal = test system: CAKI-1 renal

Measured: growth

C[C@@H]1[C@H]2[C@H](C=C3[C@@H]4CC[C@H]5Cc6nc7c(nc6C[C@]5(C)[C@H]4C[C@@H](O)[C@@]32C)C[C@@H]2CC[C@H]3C4=C[C@@H]5O[C@@]6(CC[C@](C)(CO)O6)[C@@H](C)[C@@]5(O)[C@@]4(C)[C@H](O)C[C@@H]3[C@@]2(C)C7)O[C@]12CCC(C)(C)O2
inactive: HCT-15 colon 11.2% | SNB-19 CNS 25.1% | SK-MEL-28 melanoma 40.8% | SK-MEL-2 melanoma 30.8% | EKVX NSCLC 21.8% | SN12C renal 67.9% | ACHN renal 42.5%
active: HT29 colon -14.6% | SNB-75 CNS -9.04% | U251 CNS 7.53% | PC-3 prostate -32% | SK-MEL-5 melanoma 0.934% | UACC-62 melanoma -0.259% | LOX IMVI melanoma 3.2% | UO-31 renal -6.3% | A498 renal -72.6% | CCRF-CEM leukemia 2.79% | MOLT-4 leukemia -21.1%

CCOC(=O)Nc1ccc2c3c(cccc13)-c1ccccc1-2
active: HT29 colon 5.04% | SNB-75 CNS 6.18%
inactive: HCT-15 colon 25.2% | SNB-19 CNS 45.1% | U251 CNS 34.5% | PC-3 prostate 49.8% | SK-MEL-5 melanoma 33.6% | UACC-62 melanoma 30.5% | LOX IMVI melanoma 30.5% | SK-MEL-28 melanoma 46% | SK-MEL-2 melanoma 24.8% | EKVX NSCLC 48.4% | SN12C renal 42.2% | TK-10 renal 45.5% | ACHN renal 50.6% | CAKI-1 renal 16.5% | A498 renal 76.2% | CCRF-CEM leukemia 55.4%

COc1cnc2c(c1)C(=O)c1c-2n(CCCn2ccnc2)c(=O)c2cc(F)ccc12
inactive: SNB-19 CNS 16.6% | EKVX NSCLC 11.4% | SN12C renal 12.4%
active: HCT-15 colon -28.4% | HT29 colon -16.2% | SNB-75 CNS 4.31% | U251 CNS -27.1% | PC-3 prostate -4.35% | SK-MEL-5 melanoma -96.2% | UACC-62 melanoma -55% | LOX IMVI melanoma -68.9% | SK-MEL-28 melanoma -62.5% | SK-MEL-2 melanoma -19.1% | UO-31 renal -77.5% | ACHN renal -72.6% | A498 renal -84.4% | CCRF-CEM leukemia -0.897% | MOLT-4 leukemia -23.9%

COc1cnc2c(c1)C(=O)c1c-2n(CCCNC(C)C)c(=O)c2cc(F)ccc12
inactive: SNB-19 CNS 11%
active: HCT-15 colon -5.08% | HT29 colon 0.147% | SNB-75 CNS -22.5% | U251 CNS -32.8% | PC-3 prostate -5.02% | SK-MEL-5 melanoma -98.5% | UACC-62 melanoma -44.2% | LOX IMVI melanoma -68% | SK-MEL-28 melanoma -11.1% | SK-MEL-2 melanoma -5.42% | EKVX NSCLC -20.8% | SN12C renal -4.41% | UO-31 renal -89.9% | ACHN renal -69.4% | A498 renal -89% | CCRF-CEM leukemia -1.1% | MOLT-4 leukemia -22.9%

Cc1ccc2nc3c(n2c1)C(=O)C(=O)c1ccccc1-3
active: HCT-15 colon -70.1% | HT29 colon -39.1% | SNB-75 CNS -70.2% | SNB-19 CNS -77.7% | U251 CNS -86% | PC-3 prostate -24.5% | SK-MEL-5 melanoma -95.9% | UACC-62 melanoma -89% | LOX IMVI melanoma -72% | SK-MEL-28 melanoma -86.4% | SK-MEL-2 melanoma -55.6% | EKVX NSCLC -89.6% | SN12C renal -71.7% | TK-10 renal -62.4% | ACHN renal -77.1% | CAKI-1 renal -83% | A498 renal -96.4% | CCRF-CEM leukemia -12.8% | MOLT-4 leukemia -70.8%

CN1CCN(c2nc3scc(-c4ccccc4)c3c(=O)[nH]2)CC1
inactive: HCT-15 colon 104% | HT29 colon 96.7% | SNB-75 CNS 88.4% | SNB-19 CNS 96.5% | U251 CNS 99.4% | PC-3 prostate 92.9% | SK-MEL-5 melanoma 96.7% | UACC-62 melanoma 94.2% | LOX IMVI melanoma 95.9% | SK-MEL-28 melanoma 104% | SK-MEL-2 melanoma 104% | EKVX NSCLC 90.3% | SN12C renal 100% | UO-31 renal 81.4% | ACHN renal 107% | A498 renal 91% | CCRF-CEM leukemia 103% | MOLT-4 leukemia 95.5%

Nc1nc(NC2CC2)c2ncn(C3C=CC(CO)C3)c2n1 (stereo not drawn)
inactive: HCT-15 colon 107% | HT29 colon 101% | SNB-75 CNS 117% | SNB-19 CNS 112% | U251 CNS 102% | PC-3 prostate 119% | SK-MEL-5 melanoma 91.6% | UACC-62 melanoma 83.6% | LOX IMVI melanoma 103% | SK-MEL-28 melanoma 118% | SK-MEL-2 melanoma 89.4% | EKVX NSCLC 115% | SN12C renal 98.2% | TK-10 renal 96.4% | ACHN renal 103% | CAKI-1 renal 90.4% | A498 renal 104% | CCRF-CEM leukemia 97.3% | MOLT-4 leukemia 76.9%

CNCCCn1c2c(c3ccc(F)cc3c1=O)C(=O)c1cc(OC)cnc1-2
active: HCT-15 colon -3.12% | HT29 colon -20.9% | SNB-75 CNS -23.4% | U251 CNS -25.8% | PC-3 prostate 6.67% | SK-MEL-5 melanoma -97.3% | UACC-62 melanoma -33.4% | LOX IMVI melanoma -70.7% | SK-MEL-28 melanoma 9.85% | SK-MEL-2 melanoma -9.66% | EKVX NSCLC -13.2% | SN12C renal 6.91% | UO-31 renal -89.3% | ACHN renal -57.2% | A498 renal -87.6% | MOLT-4 leukemia -19.8%
inactive: SNB-19 CNS 11.9%

COc1cccc2c1C(=O)c1c(O)c3c(c(O)c1C2=O)C[C@@](O)(C(C)=O)C[C@@H]3O[C@H]1C[C@H](N)[C@H](O)[C@H](C)O1
active: HCT-15 colon 7.88% | HT29 colon -13.5% | SNB-75 CNS -91.4% | SNB-19 CNS 2.11% | U251 CNS 0.281% | PC-3 prostate -26.3% | SK-MEL-5 melanoma -100% | UACC-62 melanoma -65.8% | LOX IMVI melanoma -35% | SK-MEL-28 melanoma -44.5% | SK-MEL-2 melanoma -82% | EKVX NSCLC -25% | SN12C renal 4.49% | UO-31 renal -64.7% | ACHN renal -23.1% | CAKI-1 renal -29.4% | A498 renal -72.7% | MOLT-4 leukemia -17.8%
